# PubChem BioAssay AID778 (Sanford-Burnham Center for Chemical Genomics, 2007)
# Out of some 96,000 compounds screened, about 20,000 (21%) were called active.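 How the source made its calls: active means CYP2C19 inhibition above a set limit at 5 µM in the primary screen (cut at about 50% in these data); inactive means the rest.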 Only a sample is shown.
# Biological target: Cytochrome P450 2C19 (Homo sapiens) (UniProt P33261)
# Assay: blockers of cytochrome P450 2C19 activity – biochemical, luminescence, ADME assay, primary screen (AID 778);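 further: plate controls were negative control wells for no effect and 2.5 mM tranylcypromine positive control for full effect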
# Conditions: CYP2C19 Supersomes, luciferin-H EGE luminescence, 30 min; at 5 µM; stronger effect = higher value
# Cytochrome P450 2C19 (Homo sapiens), sequence (P33261 whole entry, looked up): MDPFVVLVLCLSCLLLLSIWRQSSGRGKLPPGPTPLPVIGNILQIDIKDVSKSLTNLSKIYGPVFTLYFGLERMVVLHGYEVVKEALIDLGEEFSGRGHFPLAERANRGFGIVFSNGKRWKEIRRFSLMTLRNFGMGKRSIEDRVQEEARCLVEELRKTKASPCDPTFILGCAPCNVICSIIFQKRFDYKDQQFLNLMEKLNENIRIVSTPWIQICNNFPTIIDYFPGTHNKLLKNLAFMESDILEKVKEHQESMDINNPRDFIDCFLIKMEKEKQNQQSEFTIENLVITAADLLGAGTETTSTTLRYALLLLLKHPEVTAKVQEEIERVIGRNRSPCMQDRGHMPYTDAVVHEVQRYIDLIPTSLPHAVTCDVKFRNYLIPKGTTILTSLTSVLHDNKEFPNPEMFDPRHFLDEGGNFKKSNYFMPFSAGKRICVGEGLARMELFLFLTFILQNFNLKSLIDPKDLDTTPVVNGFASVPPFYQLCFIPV
row,SMILES,inhibition
1,COc1ccc(-n2nnnc2SCc2nc(N)nc(N3CCOCC3)n2)cc1,22.5% (inactive)
2,S=C(NCCC1=CCCCC1)Nc1ccccc1,46.9% (inactive)
3,CCCC(=O)Nc1c(O)c2ccccc2[nH]c1=O,-8.7% (inactive)
4,O=C(O)CN(Cc1ccco1)S(=O)(=O)c1ccccc1,-12.5% (inactive)
5,COc1ccc2[nH]c3ccc(OC)cc3c2c1,29.9% (inactive)
6,COc1cccc(N2C(=O)CC(N3CCN(S(=O)(=O)c4ccccc4)CC3)C2=O)c1 (stereo not given),1.5% (inactive)
7,COc1cc(C(=O)Nc2nccs2)cc(OC)c1OC,17.9% (inactive)
8,COc1ccc(CCNC(=O)CSc2nnc(CNC(=O)c3cccs3)o2)cc1OC,2.4% (inactive)
9,COc1ccccc1CNC(=O)Cn1cc2c(n1)CCCC2,20.5% (inactive)
10,COc1ccc(-c2nc(SCC(=O)N3CCOCC3)n[nH]2)cc1,1% (inactive)
11,c1ccc(-c2[nH]ncc2-c2nc3ccccc3[nH]2)cc1,31.2% (inactive)
12,CCN1CCCC1CNc1ncnc2c1[nH]c1ccc(F)cc12 (stereo not given),14.6% (inactive)
13,COc1cccc(OCCOc2cccc(/C=N/n3cnnc3)c2)c1,54.7% (active)
14,CCS(=O)(=O)N1CCC(C(=O)N2CCN(c3ccccc3)CC2)CC1,-1% (inactive)
15,COc1ccc(-c2c(C(C)=O)c(C)nc3sc4c(=O)n(-c5ccc(C)cc5)nnc4c23)cc1,21.7% (inactive)
16,C=CCSc1nc2ccccc2[nH]1,66% (active)
17,O=C(CCCN1C(=O)c2cccc3cccc(c23)C1=O)N1CCN(Cc2ccc3c(c2)OCO3)CC1,78.8% (active)
18,O=C1CCCN1CCCNc1ncnc2c1[nH]c1ccccc12,39% (inactive)
19,C=CCn1c(=S)[nH]c2nc3c(cc2c1=O)COC(C)(C)C3,41.9% (inactive)
20,CCOC(=O)C1CCN(C(=O)Cc2c(C(=O)O)[nH]c3ccccc23)CC1,2.6% (inactive)
21,COc1ccc(OCC(=O)N2CCN(C(=O)COc3ccccc3)CC2)cc1,19.3% (inactive)
22,CC(=O)c1nn(-c2cccc(Br)c2)cc1C(=O)c1cccc2ccccc12,9.4% (inactive)

row,SMILES,inhibition
1,Cc1ccc(C(=O)N2CCCCCC2)cc1Br,26.6% (inactive)
2,O=C1CSC(c2ccc(Cl)cc2)N1 (stereo not given),13.7% (inactive)
3,CN(C)c1ccnc(Oc2ccc(F)cc2)c1C#N,32.1% (inactive)
4,COc1ccc2[nH]c(=O)c(CNc3ccc(C)c(C)c3)cc2c1,24% (inactive)
5,CCOC(=O)NNC(=O)c1ccc(Cl)cc1,6.6% (inactive)
6,O=C(CCc1ccccc1)Nc1cccc(-c2nnc(-c3ccco3)o2)c1,18.2% (inactive)
7,CCOc1ccc2cc(C#N)c(SCC(=O)OC)nc2c1,4.1% (inactive)
8,CSCc1cc(N2CCOCC2)nc(SCc2ccc(Cl)cc2Cl)n1,50.8% (active)
9,CC1(C)NC(=O)N(CCCCSc2ccc(Cl)cc2)C1=O,87.5% (active)
10,CCCn1c(=NC(C)=O)c(C(=O)OCC)cc2c(=O)n3ccccc3nc21,-6.3% (inactive)
11,CCCCc1nnc(NC(=O)CSc2nc(C)cc(=O)[nH]2)s1,4.3% (inactive)
12,Cc1nn(C(=O)c2ccoc2C)c(N)c1-c1ccccc1,29.7% (inactive)
13,Cc1ccc2nc(-c3ccccc3)cc(C(=O)O)c2c1,-3.4% (inactive)
14,Cc1ccc(CNC(=O)C2CCCN2C(=O)NCc2ccccc2)cc1 (stereo not given),0.7% (inactive)
15,O=C(CSc1nnc(-c2ccco2)o1)NCC(=O)c1ccccc1,0.5% (inactive)
16,O=C(Cn1nnc(-c2ccccc2)n1)NCc1ccccc1,45.4% (inactive)
17,CC1(C)C/C(=C(/C#N)C(N)=O)CCO1,-16.7% (inactive)
18,O=C(CNS(=O)(=O)c1ccc(Br)s1)N1CCN(C(=O)c2ccco2)CC1,26.7% (inactive)
19,CCOC(=O)c1cnn(Cc2ccccc2Cl)c1N,30.5% (inactive)
20,O/N=C(\c1ccc2c(c1)OCCO2)C1CCCCC1,49.8% (inactive)
21,CO/N=C(/CS(=O)(=O)c1ccc(Br)cc1)c1ccc(OC)cc1,100% (active)
22,COC(=O)C1=C(C)OC(N)=C(C#N)C1c1cc(OC)ccc1OC (stereo not given),53.3% (active)

row,SMILES,inhibition
1,CCSc1ccccc1C(=O)NCc1ccc(OC)cc1,96.2% (active)
2,CC(=O)N1CCN(c2ccc(NCc3ccc(C(C)C)cc3)cc2)CC1,50.5% (active)
3,O=C1CCCC(O)=C1C=NCCc1ccccc1,12.8% (inactive)
4,Cc1cccc(-n2ncc3c(N4CCc5ccccc54)ncnc32)c1,6.2% (inactive)
5,FC(F)(F)c1nc2ccccc2nc1N/N=C/c1ccc(Cl)cc1,16.6% (inactive)
6,O=C(Cc1ccccc1)N/N=C/c1ccc(Cl)cc1Cl,7.9% (inactive)
7,O=C(COc1ccccc1F)NC1CC1,-8.2% (inactive)
8,CCCCn1c(CCCNC(=O)CC)nc2ccccc21,-20% (inactive)
9,Cc1ccc(-c2noc(CSc3nnc(-c4cccs4)n3C)n2)cc1,23% (inactive)
10,O=C(c1ccc(-n2cnnn2)cc1)N1CCN(C(c2ccccc2)c2ccccc2)CC1,71.6% (active)
11,CC1(C)CC(=O)NC=C(c2ccccc2)C1,23.8% (inactive)
12,Cc1cc(=O)oc2cc(OCC3CC(c4ccccc4Cl)=NO3)ccc12 (stereo not given),50.8% (active)
13,Cc1nnc(SCC(=O)Nc2ncc3c(n2)CC(C)(C)CC3=O)s1,1.5% (inactive)
14,CCOc1ccc(NS(=O)(=O)c2ccc(OCC(=O)NCCCOC)cc2)cc1,2.3% (inactive)
15,COC(=O)Cc1csc(Nc2c(C)n(C)n(-c3ccccc3)c2=O)n1,-4.9% (inactive)
16,CCC1(C)Cc2c(sc3nnn(CC(=O)Nc4ccc(Cl)cc4)c(=O)c23)CO1 (stereo not given),22.1% (inactive)
17,O=C(CSc1nnc(-c2cccs2)n1Cc1ccco1)c1ccc2c(c1)OCO2,51% (active)
18,Cc1c(C(=O)NCC2CCCO2)sc2nc(-c3ccccc3)cn12 (stereo not given),27.4% (inactive)
19,Cc1cc(OC(=O)c2c(Cl)cccc2Cl)nc(C)n1,-6.5% (inactive)
20,CCCC(=O)Nc1ccc(C(=O)NCCCn2ccnc2)cc1,52.2% (active)
21,Cc1nn(CCOc2ccccc2)c(=O)n1-c1ccccc1F,53.1% (active)
